40 compounds from PubChem BioAssay (Tox21) can be followed below.

Records with an inconclusive call do not appear. Activity calls are given as the source filed them. Calls come from the whole dose curve.
% is set by controls: 0 for no effect and ±100 for the full control effect; potency is the fitted concentration of half-maximal effect.

Chain of 5-hydroxytryptamine receptor 2A (Homo sapiens) (P28223 whole entry, looked up): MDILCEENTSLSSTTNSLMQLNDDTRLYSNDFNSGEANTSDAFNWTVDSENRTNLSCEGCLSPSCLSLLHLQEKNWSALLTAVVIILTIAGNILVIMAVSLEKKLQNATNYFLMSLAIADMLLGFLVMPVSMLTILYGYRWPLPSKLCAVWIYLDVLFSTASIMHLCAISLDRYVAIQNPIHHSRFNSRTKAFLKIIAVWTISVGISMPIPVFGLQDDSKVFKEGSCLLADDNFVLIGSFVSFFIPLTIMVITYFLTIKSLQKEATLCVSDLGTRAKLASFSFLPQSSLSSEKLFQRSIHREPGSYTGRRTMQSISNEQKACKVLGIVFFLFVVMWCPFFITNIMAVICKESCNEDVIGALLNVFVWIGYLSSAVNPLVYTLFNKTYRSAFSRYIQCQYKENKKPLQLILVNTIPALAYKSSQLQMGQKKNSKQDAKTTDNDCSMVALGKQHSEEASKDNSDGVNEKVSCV

The assay addresses 5-hydroxytryptamine receptor 2A (Homo sapiens) (UniProt P28223). In words: 5-hydroxytryptamine receptor 2A (HTR2A) small molecule antagonists, cell-based qHTS assay (AID 1963586). Note: nearly all actives have a fitted effect of over 45% in size. As to conditions: HTR2A-CHO cells, DOI-induced calcium flux, fluorescence; series mostly up to 61.5 µM; activity, negative = inhibition: at the top concentration. The source says: National Center for Advancing Translational Sciences [NCATS]
Division of Preclinical Innovation [DPI]
U.S. Environmental Protection Agency [EPA]
National Institutes of Environmental Health Sciences [NIEHS]
National Toxicology Program [NTP]
U.S. Food and Drug Administration [FDA]
The HTR2A receptor is a subtype of the 5-HT2 receptor that belongs to the serotonin receptor family and is a G protein-coupled receptor (GPCR). The HTR2A-CHO cell line stably expressing human 5-hydroxytryptamine receptor 2A (HTR2A) can be used for screening antagonists of interactions between 5-HT2 and its ligands. The HTR2A-CHO calcium flux assay is a homogeneous fluorescence-based assay for detecting the intracellular calcium level using FDSS kinetic plate reader system.
Tox21 Assay Protocol Summary:
HTR2A-CHO cells were dispensed at 2000 cells/3uL/well in 1536-well black-clear bottom plates using a Multidrop Dispenser. After the assay plates were incubated at a 37 C/5% CO2 incubator for 18 h, 3 uL of Dye Loading Buffer was transferred to the assay plate by a Flying Reagent Dispenser. The assay plates were incubated at 37 C for 1h. For antagonist mode, 23 nL of compounds dissolved in DMSO, positive controls or DMSO only was transferred to the assay plate by a pin tool. After 5 min incubation at room temperature, 1.5 uL of 4-Iodo-2,5-dimethoxy-alpha-methylbenzeneethanamine hydrochloride (DOI) at 4nM was added to each well. The fluorescence intensity in the plates was measured using FDSS 7000EX kinetic plate reader for 3 min at 1 sec intervals.
Background: In qHTS, concentration-response curves come from the screen itself.
Take `CN1[C@@H]2CC(OC(=O)[C@H](CO)c3ccccc3)C[C@H]1[C@@H]1O[C@@H]12` (stereo not given in full): the Potency result was “inactive”.
Take `Brc1cc(Br)c(Oc2cc(Br)c(Br)cc2Br)cc1Br`: the “activity, negative = inhibition” value is 6.77% [at 28.5 µM] (inactive).
On the same count and under the same terms, the result for `CC(=O)Nc1ccc(S(=O)(=O)Cl)cc1` reads 21.7% (inactive); that for `Clc1nc2ccccc2nc1Cl`, 22.4% (inactive).
As for `CCCCCCCCCCCCCCCCCBr`, the activity, negative = inhibition is 31.5% [at 12.7 µM] (inactive).
Same read-out and setting: the result for `Cc1c(Nc2ncccc2C(=O)O)cccc1C(F)(F)F` reads 3.22% [at 28.5 µM] (inactive).
The same measure, in the same setting: in the case of `Nc1ccc2cc(S(=O)(=O)O)cc(O)c2c1N=Nc1ccccc1C(F)(F)F` it was 12.2% (inactive); in that of `COC(C(=O)O)c1ccccc1` (stereo not given), 2.75% (inactive); in that of `O=C1NC(=O)c2cc([N+](=O)[O-])ccc21`, -24.8% (inactive).
Same read-out and setting: in the case of `CC(C)OC(=O)OCOP(=O)(CO[C@H](C)Cn1cnc2c(N)ncnc21)OCOC(=O)OC(C)C` it was 0.468% [at 28.5 µM] (inactive).
For `Cc1cc(O)c2c(c1)C(=O)c1cc(O)cc(O)c1C2=O`, the “activity, negative = inhibition” value is 1.86% (inactive).
Regarding `CC(C)COCC(CN(Cc1ccccc1)c1ccccc1)N1CCCC1` (stereo not given), the Potency is 6.5 µM (active).
As to `O=C(Nc1cccc(C(F)(F)F)c1)c1cc(Br)cc(Br)c1O`, the “activity, negative = inhibition” value was -12.5% (inactive).
For the compound `O=C1OC(=O)c2c(Br)c(Br)c(Br)c(Br)c21`, the “activity, negative = inhibition” value was 5.02% (inactive).
Same read-out and setting: in the case of `NNC(=O)CCCCC(=O)NN` it was 4.42% (inactive).
On to `CC1CCCC1`, for which the “activity, negative = inhibition” value is -1.74% (inactive).
On the same count and under the same terms, in the case of `O=C1C=CC(=O)N1` it was 6.26% (inactive); in that of `O=S(=O)(c1cccc2cnccc12)N1CCCNCC1`, 72.7% [at 28.5 µM] (inactive); in that of `CC(C)(COC(=O)c1ccccc1)COC(=O)c1ccccc1`, -0.106% (inactive).
Turning to `CCCCN(CCCC)CCC(O)c1cc2c(Cl)cc(Cl)cc2c2cc(C(F)(F)F)ccc12` (stereo not given), the “activity, negative = inhibition” value is 11.4% [at 28.5 µM] (inactive).
The same measure, in the same setting: the result for `C[C@]12CCC(=O)C=C1C=C[C@@H]1[C@@H]2CC[C@@]2(C)[C@H]1CC[C@@]21CCC(=O)O1` reads 1.47% [at 28.5 µM] (inactive); that for `COc1cc(C(C)C)c2c(c1)S(=O)(=O)N(COc1cc(=O)n3cccc(OCCN4CCCCC4)c3n1)C2=O`, 4.6% [at 12.7 µM] (inactive).
On to `CC(C)c1ccc2c(c1)CC[C@H]1[C@](C)(CN)CCC[C@]21C`, for which the Potency is 29.8 µM (active).
Regarding `CN(C)c1ccc(C2(c3ccc(N(C)C)cc3)OC(=O)c3cc(N(C)C)ccc32)cc1`, the “activity, negative = inhibition” value is 11.9% (inactive).
The same measure, in the same setting: in the case of `O=c1[nH]sc2ccccc12` it was -8.32% (inactive).
Consider `Nc1nc(Cl)cc(Cl)n1`, for which the “activity, negative = inhibition” value was 11% (inactive).
For the compound `Cc1c(N)c(=O)n(-c2ccccc2)n1C`, the “activity, negative = inhibition” value is 2.36% [at 28.5 µM] (inactive).
As to `Cc1cccc(OCC(O)CNC(C)(C)C)c1C` (stereo not given), the “activity, negative = inhibition” value is -1.92% [at 28.5 µM] (inactive).
Same read-out and setting: the result for `CCC(C)C(C)=O` (stereo not given) reads -14.6% (inactive).
For `CC(Cc1cccc(C(F)(F)F)c1)NCCOC(=O)c1ccccc1` (stereo not given), the Potency was 20.5 µM (active).
Take `CC(C)C(O)(c1ccc(OC(F)(F)F)cc1)c1cncnc1` (stereo not given): the “activity, negative = inhibition” value was 22.7% (inactive).
Still for that read-out and setting: the result for `COC(=O)C1=C(C)NC(COC(N)=O)=C(C(=O)OC(C)C)C1c1cccc(Cl)c1Cl` (stereo not given) reads -20.7% [at 28.5 µM] (inactive); that for `CC(=O)Oc1cccc(C)c1`, 2.21% [at 28.5 µM] (inactive); that for `O=C(O)c1ccccc1C(=O)OCc1ccccc1`, 1.43% (inactive).
Still for that read-out and setting: in the case of `NC(=O)N1C(=O)C(C(=O)c2cc(Cl)cs2)c2cc(F)c(Cl)cc21` (stereo not given) it was -18.5% (inactive); in that of `CC(C)Nc1ccc(NC(C)C)c2c1C(=O)c1ccccc1C2=O`, 2.86% [at 28.5 µM] (inactive).
As to `C[C@@H](N)C(=O)O`, the “activity, negative = inhibition” value was -13.8% [at 28.5 µM] (inactive).
Consider `Cc1ccc(C)c([N+](=O)[O-])c1`, for which the “activity, negative = inhibition” value is -21.4% (inactive).
For `CCCCCCCC/C=C\CCCCCCCC(=O)OCCO`, the “activity, negative = inhibition” value is -18.3% (inactive).
In the case of `OCc1c[nH]c2ccccc12`, the “activity, negative = inhibition” value is -62.4% (inactive).
